Compounds with a hit are over-represented: about 17% of the library has one in this group of screens.
TDP1 cell noCPT: qHTS for Inhibitors of human tyrosyl-DNA phosphodiesterase 1 (TDP1): qHTS in cells in absence of CPT. Potency, µM (highest dose often 46.2 µM), inactives show at the top dose activity change, negative = growth inhibition, most hits filed as inhibitors. actives 15% (n = 420,000). AID 686978, 2013. DT40 Tdp1-/- hTDP1 cells, no CPT, ATP luminescence, 48 h; further: on the % scale 0 is the no-effect control and ±100 the full control effect; nearly all actives have a fitted effect of over 55% in size
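Chicken DT40 Tdp1-/- cells stably complemented with human TDP1 were seeded at 400 cells/well with DMSO in place of 20 nM camptothecin. After compound pinning, cells grew at least 48 hr at 37 °C; viability read by CellTiter-Glo luminescence.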
TGFb SMAD3 inh: qHTS for Inhibitors of TGF-b. actives 1.2% (n = 410,000). AID 588855, 2011. HepG2 CAGA-GFP TGF-b/SMAD3 reporter, GFP fluorescence, 18 h; TGF-beta stimulated, 500 pg/mL final. Potency, µM (highest dose often 46.1 µM), for the others: at the top dose activity, negative = inhibition, actives largely listed as inhibitors; further: on the % scale 0 is the no-effect control and ±100 the full control effect; nearly all actives have a fitted effect of over 65% in size
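GFP signal (ex488/em500-530) from TGF-beta-stimulated HEPG2 CAGA-GFP cells, 500 pg/mL final, 18 h at 37 degrees C in DMEM plus 1% FBS, normalized to unstimulated and DMSO-stimulated controls.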
DT40 TDP1 CPT: qHTS for Inhibitors of human tyrosyl-DNA phosphodiesterase 1 (TDP1): qHTS in cells in presence of CPT; chicken DT40 Tdp1-/-;hTDP1 cells + 20 nM CPT, ATP luminescence, 48 h; Potency, µM (series often up to 46.2 µM), for inactives: at the highest dose activity change, negative = growth inhibition, hits mostly inhibitors; actives 12% (n = 420,000); AID 686979, 2013; further: on the % scale 0 is the no-effect control and ±100 the full control effect; nearly all actives have a fitted effect of over 55% in size
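Chicken DT40 Tdp1-/- cells stably complemented with human TDP1 were seeded at 400 cells/well in medium containing 20 nM camptothecin, exposed to pin-transferred compounds, and grown at 37 °C for at least 48 hr. Viability was read as ATP luminescence.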
S2 tox: Viability Counterscreen for Primary qHTS for Inhibitors of ATXN expression. S2 cells (HEK-293 line with an ATXN2-luciferase reporter) viability, CellTiter-Fluor protease fluorescence, 24 h. Potency, µM (top dose mostly 56.7 µM), hits mostly cytotoxic. actives 0.49% (n = 400,000); further: nearly all actives have a fitted effect of over 40% in size
ATXN2 expr inh: Primary qHTS for Inhibitors of ATXN expression; HEK-293 ATXN2-luciferase reporter, luminescence, 24 h; Potency, µM (top dose mostly 57 µM), for the others: at the top dose activity change, negative = inhibition, most hits filed as inhibitors; actives 0.72% (n = 360,000); AID 1745845, 2022; further: on the % scale 0 is the no-effect control and ±100 the full control effect; nearly all actives have a fitted effect of over 55% in size
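ATXN2-luciferase reporter cells (luciferase flanked by upstream and downstream ATXN2 gene portions) were treated 24 h at 37 °C with compounds at up to 57 uM. SteadyGlo luminescence gave expression; GF-AFC fluorescence gave viability.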
HepG2 viability: qHTS for Inhibitors of TGF-b: Cytotox Counterscreen; HepG2 CAGA-GFP viability, ATP luminescence, 18 h; Potency, µM (highest dose often 46.1 µM), for inactives: at the highest dose activity change, negative = cytotoxicity, hits mostly cytotoxic; actives 0.76% (n = 410,000); AID 588856, 2011
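HepG2 CAGA-GFP cells (1000/well, DMEM with 1% FBS) received compound, then TGF-beta at 500 pg/mL final, and were incubated 18 hours at 37 degrees C. Viability was read by CellTiter-Glo luminescence. Media-only wells were set as complete cell-killing and DMSO as no toxicity.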
Starred values were filed as active, the others as inactive. The call rests on the fitted dose curve; in most records, active means well fitted curve in the direction sought with a large enough effect; inconclusive means small, poorly fitted or top-dose-only effect, or another doubt; inactive means no such curve, though single readings can be large; an effect the other way counts as inactive or inconclusive. Potency means the concentration at half of the fitted maximal effect.

For N#Cc1ccc(C23CC4(C2)[C@H](CN(CC2CCCCC2)[C@@H]4c2ccccc2)C3c2ccc(Cl)nc2)cc1 (stereo partly specified) the results were TDP1 cell noCPT 15µM*, TGFb SMAD3 inh -17%, DT40 TDP1 CPT 13µM*, S2 tox inactive, ATXN2 expr inh -17% and HepG2 viability -23%.
Screening CCCCN(CC)CCOc1cccc2ccccc12 returned TDP1 cell noCPT inconclusive and DT40 TDP1 CPT -28%.
`c1ccc(C2Oc3ccccc3C3CC(c4cccs4)=NN32)cc1` (stereo unspecified) gave TDP1 cell noCPT 16µM*, TGFb SMAD3 inh -1%, DT40 TDP1 CPT inconclusive, S2 tox inconclusive, ATXN2 expr inh 11% and HepG2 viability -32%.
For O=C(c1ccc(Cl)c([N+](=O)[O-])c1)N(c1ccccn1)c1ccccn1 the results were TDP1 cell noCPT inconclusive, TGFb SMAD3 inh 0%, DT40 TDP1 CPT -21%, S2 tox inactive, ATXN2 expr inh -9% and HepG2 viability 6%.
`Cc1[nH]n(-c2ccc([N+](=O)[O-])cc2)c(=O)c1C=NCCc1c[nH]c2ccccc12` gave TDP1 cell noCPT inconclusive, TGFb SMAD3 inh 11%, DT40 TDP1 CPT 12µM*, S2 tox inactive, ATXN2 expr inh -15% and HepG2 viability -40%.
CCN1CCCC1CNC(=O)c1ccc2c(c1)N(Cc1ccccc1F)C(=O)c1ccccc1S2(=O)=O (stereo unspecified) was read as TDP1 cell noCPT -18%, TGFb SMAD3 inh -3%, DT40 TDP1 CPT -3%, S2 tox inactive, ATXN2 expr inh -8% and HepG2 viability 1%.
Screening c1ccc(NC2=NCCN2CCCC2CCCCC2)cc1 returned TDP1 cell noCPT 23µM*, TGFb SMAD3 inh -12%, DT40 TDP1 CPT 16µM*, S2 tox inactive, ATXN2 expr inh -31% and HepG2 viability -14%.
COCCCn1c(N)c(-c2nc3ccccc3n2C)c2nc3ccccc3nc21 was read as TDP1 cell noCPT 23µM*, TGFb SMAD3 inh -19%, DT40 TDP1 CPT 26µM*, ATXN2 expr inh inconclusive and HepG2 viability -6%.
Screening OC[C@@H]1CN(Cc2cccs2)C[C@H](n2cnc3c(NCc4ccco4)ncnc32)O1 returned TDP1 cell noCPT -8%, TGFb SMAD3 inh 0%, DT40 TDP1 CPT 1%, S2 tox inactive, ATXN2 expr inh 20% and HepG2 viability -3%.
`CC(C)CC1NC(=S)N(Cc2ccccc2)C1=O` (stereo unspecified) gave TDP1 cell noCPT inconclusive, TGFb SMAD3 inh 5µM*, DT40 TDP1 CPT inconclusive, S2 tox inconclusive and HepG2 viability -38%.
For Cc1cc(C(C)(C)C)cc(C)c1COC(=O)CN1C(=O)NC2(CCCC2)C1=O the results were TDP1 cell noCPT inconclusive, TGFb SMAD3 inh 0%, DT40 TDP1 CPT -25%, S2 tox inactive and HepG2 viability -19%.
Cc1ccccc1Cn1c2ccccc2c2cnn(CC(=O)NCc3ccccn3)c(=O)c21 was read as TDP1 cell noCPT inconclusive, TGFb SMAD3 inh 0%, DT40 TDP1 CPT inconclusive, S2 tox inactive, ATXN2 expr inh 1% and HepG2 viability 1%.
For CCCC(C)Sc1nc2c([nH]1)c(=S)n(C)c(=O)n2C (stereo unspecified) the results were TDP1 cell noCPT 4.6µM*, TGFb SMAD3 inh inconclusive, DT40 TDP1 CPT 4.6µM*, S2 tox inactive, ATXN2 expr inh -30% and HepG2 viability -32%.
`CCC(=O)N1c2ccc(S(=O)(=O)NCc3ccc(F)cc3)cc2CC1C` (stereo unspecified) gave TDP1 cell noCPT 12µM*, TGFb SMAD3 inh 0%, DT40 TDP1 CPT 15µM*, S2 tox inactive, ATXN2 expr inh -10% and HepG2 viability -1%.
For CCCC(=O)OCc1cnc(C)c2oc(=O)c(C(=O)Nc3cccc(C(F)(F)F)c3)cc12 the results were TGFb SMAD3 inh 1%, S2 tox inactive, ATXN2 expr inh 7% and HepG2 viability -4%.
For COCCNC(=O)c1ccccc1NC(=O)Cc1ccccc1[N+](=O)[O-] the results were TDP1 cell noCPT 1%, TGFb SMAD3 inh -3%, DT40 TDP1 CPT -19%, S2 tox inactive and HepG2 viability 4%.
O=C(CSc1nc(-c2ccccc2)no1)N1CCN(c2ccc(F)cc2)CC1 was read as TDP1 cell noCPT -22%, TGFb SMAD3 inh -14%, DT40 TDP1 CPT -23%, S2 tox inactive, ATXN2 expr inh 1% and HepG2 viability -4%.
For COc1ccc(Cl)cc1NC(=O)COc1ccc(S(=O)(=O)N2CCOCC2)cc1C the results were TDP1 cell noCPT inconclusive, TGFb SMAD3 inh -4%, DT40 TDP1 CPT -8%, S2 tox inactive, ATXN2 expr inh -3% and HepG2 viability 2%.
`CCC(=O)c1ccc(OCCN2CCOCC2)cc1` gave TDP1 cell noCPT -12%, TGFb SMAD3 inh 23%, DT40 TDP1 CPT 14%, S2 tox inactive, ATXN2 expr inh 9% and HepG2 viability -1%.
Screening Cc1ccc(N2CC(C(=O)Nc3nccs3)CC2=O)cc1Cl (stereo unspecified) returned TDP1 cell noCPT inconclusive, TGFb SMAD3 inh -1%, DT40 TDP1 CPT inconclusive, S2 tox inactive, ATXN2 expr inh 6.3µM* and HepG2 viability -43%.
Screening CC(C)Oc1cccc(C(=O)Nc2ccc3oc(-c4ccccc4)nc3c2)c1 returned TDP1 cell noCPT 21µM*, TGFb SMAD3 inh inconclusive, DT40 TDP1 CPT inconclusive, S2 tox inconclusive, ATXN2 expr inh inconclusive and HepG2 viability -24%.
For CCOC(=O)C1=C(C)NC(C)=C(C(=O)OCC)C1C the results were TDP1 cell noCPT -51%, TGFb SMAD3 inh -20%, DT40 TDP1 CPT -29%, S2 tox inactive, ATXN2 expr inh -9% and HepG2 viability -3%.
For O=C(Oc1nsnc1N1CCOCC1)N(c1ccccc1)c1ccccc1 the results were TDP1 cell noCPT -16%, TGFb SMAD3 inh -14%, DT40 TDP1 CPT 6%, S2 tox inactive, ATXN2 expr inh 1% and HepG2 viability -4%.
`O=C(NCC(=O)N1CCN(S(=O)(=O)c2ccccc2C(F)(F)F)CC1)c1sc2ccccc2c1Cl` gave TDP1 cell noCPT 12µM*, TGFb SMAD3 inh 0%, DT40 TDP1 CPT inconclusive, S2 tox inconclusive, ATXN2 expr inh -19% and HepG2 viability -3%.

Compound activity as filed in PubChem BioAssay.
